Assay outcomes (PubChem BioAssay)
A selection: hits, their analogues and other compounds. The true share with any hit is near 3.2%.
LMP1 NFkB inh = EBV LMP1-driven NF-kappaB luciferase reporter inhibitors, primary screen, cell-based, luminescence, single point. inhibition, % at 12.5 µM. 0.69% of 350,000 active. LMP1-induced NF-kappaB luciferase reporter cells; in the data active = inhibition above about 41%; inconclusive = no clear call, values can overlap the other calls;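 note: 0% = neutral control wells and 100% = reference inhibitor control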
LGR2 antag = inhibitors of bursicon-induced LGR2 CRE-luciferase signal, primary screen, cell-based, HEK293, CRE-luciferase reporter, bursicon stimulation. Drosophila bursicon receptor LGR2 (rickets). bursicon-stimulated, 4 h. inhibition, % at 9.99 µM. 0.35% of 380,000 active;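 active = drop in luminescence signal, shown as inhibition above about 50% in the replicate tests, limit read from the data, passing the limit was not always enough; inconclusive = probably only some replicates passing the limit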;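 note: agonist challenge used bursicon conditioned medium at about half maximal strength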
PAX8 inh HTS = inhibitors of PAX8-driven TPO luciferase reporter, primary screen, RMG-I cells, single concentration | SteadyGlo, 24 h | inhibition, % at 12.6 µM | 1.2% of 360,000 active | AID 652154, 2013;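 active = mean replicate inhibition at least 60% with every replicate also reaching 60%; inconclusive = only one of the two criteria is met; inactive = mean below 60% and not all replicates reaching 60%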;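 note: luciferase light reporting Pax8 driven TPO promoter activity; plate controls were median of neutral control wells for no effect and mitoxantrone controls for full effect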
TROY NFkB inh = inhibitors of TROY-driven NF-kB signaling, primary screen, Q293 LMP1-TROYcd cells, NF-kB luciferase, uHTS; Q293 LMP1-TROYcd NF-kB luciferase reporter, 4 h; inhibition, % at 10 µM; 0.98% of 360,000 active; AID 1347056, 2019;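 active = compounds whose plate-normalised and pattern-corrected inhibition of the luciferase reporter signal at the single screening dose is 50% or more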
EWS-Fli inh = EWS/Fli-driven NR0B1 reporter inhibitors, primary screen, A673 cells, NR0B1 luciferase, luminescence, MLPCN library; viability-normalised; 0.67% of 350,000 active; inhibition, % at 12.6 µM;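 active = mean inhibition of at least 50% after viability correction, with every replicate also passing that limit; inconclusive = mean reaches 50% but only one of two replicates passes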;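 note: firefly luciferase signal divided by Alamar Blue viability fluorescence both relative to DMSO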
TWEAK-Fn14 inh = inhibitors of TWEAK-Fn14 signaling, primary screen, luciferase reporter cells, uHTS | TWEAK-stimulated Fn14 reporter cells, luciferase luminescence, 8 h | inhibition, % at 10 µM | 2% of 360,000 active | AID 1159606, 2016; in the data active = inhibition above about 50%
* = called active by the depositor; ? = inconclusive; / = no result given.

SMILES	LMP1 NFkB inh	LGR2 antag	PAX8 inh HTS	TROY NFkB inh	EWS-Fli inh	TWEAK-Fn14 inh
CCOc1ccc(OCCC(=O)OCC(=O)c2c(N)n(CC(C)C)c(=O)n(C)c2=O)cc1	-4	8	6	20	6	-1
COc1ccc(-c2cc(C(=O)NN)[nH]n2)cc1	-1	-14	29	41	-5	53*
OC(CNCC(c1ccc(Cl)cc1Cl)c1c[nH]c2ccccc12)c1ccccc1 (configuration not stated)	-37	102*	93*	79*	48	74*
Fc1cccc(Cc2c(-c3ccco3)nc3ccc(Cl)cn23)c1	/	/	/	-4	/	54*
Cc1cccc(Nc2nc(N)c([N+](=O)[O-])c(NCc3ccccc3)n2)c1	3	3	53	23	11	18
COc1ccc(CC(=O)N2CCOCC2)cc1OC	-1	/	/	0	/	12
Cc1nc(-c2cccc(NC(=O)c3ccco3)c2)cs1	-13	-6	-38	-32	/	-5
CCOc1ccc(NC(=S)Nc2ccc(Br)cc2Cl)cc1	4	-8	-5	58*	9	18
C[C@@H]1CCCCO[C@H](CN(C)S(=O)(=O)c2ccc(Cl)cc2)[C@H](C)CN([C@H](C)CO)C(=O)c2cc(NS(=O)(=O)c3ccccc3)ccc2O1	/	3	33	/	4	/
CO[C@H]1CN(C)C(=O)c2cc(NC(=O)C3CC3)ccc2OC[C@@H](C)NC[C@@H]1C	/	24	14	/	4	/
Cn1cccc1C(=O)NC(=O)COC(=O)c1ccc(S(C)(=O)=O)c([N+](=O)[O-])c1	-1	/	/	30	/	96*
O=C(Nc1ccccc1C(=O)O)c1cc(S(=O)(=O)N2CCCCC2)c(Cl)cc1Cl	33	7	-9	26	7	56*
CC(=O)c1ccc(N=Nc2ccc(N)cc2)cc1	11	64*	-43	11	34	69*
CC(C)CC(=O)Nc1cccc(-c2csc(-c3ccccc3)n2)c1	67*	/	/	-4	/	-18
Cc1nc(N2CCCCC2)c2c(-c3cccs3)csc2n1	5	5	2	17	11	-4
COc1ccc2[nH]c3c(N4CC(C)OC(C)C4)ncnc3c2c1 (configuration not stated)	/	/	-17	/	/	/
COc1ccc2c3c(n(C)c2c1)[C@H](CO)N(Cc1cccc(Cl)c1)CC31CCN(C(C)=O)CC1	/	-6	/	/	14	/
COc1ccc(S(=O)(=O)Nc2cccc(-c3ccc4nncn4n3)c2)cc1	8	9	41	30	64*	-17
O=C(NC1CCC1)[C@H]1[C@H](CO)[C@H]2Cn3c(ccc(-c4ccccc4)c3=O)[C@H]2N1CC1CC1	/	-15	/	/	10	/
Cc1nnc(N2CCOCC2)c2nn(-c3ccccc3)c(C)c12	0	0	8	10	12	3
COc1ccc(NC(=O)Nc2ccc3c(c2)CC(=O)N([C@@H](C)CO)C[C@@H](C)[C@H](CN(C)C(=O)Nc2c(C)noc2C)O3)cc1	/	18	-17	/	-6	/
COc1cc2c(cc1OC)CN(c1ccc3ccccc3n1)CC2	-7	-21	-98	-10	-101	-6
Cc1ccc(Cl)cc1S(=O)(=O)N1CCC(C(=O)NC2CCN(Cc3ccccc3)CC2)CC1	4	9	-7	28	25	52*
CO[C@@H]1CN(C)C(=O)c2ccc(NS(C)(=O)=O)cc2OC[C@H](C)N(C(=O)C2CC2)C[C@@H]1C	/	-6	-2	/	0	/
O=C(O)c1ccccc1C(=O)Nc1ccc(Oc2ccccc2)cc1	/	-4	-5	-9	3	58*
CC(=O)N(C)C[C@H]1Oc2cc(Br)ccc2S(=O)(=O)N([C@@H](C)CO)C[C@H]1C	/	-15	/	/	-7	/
